According to PubChem BioAssay (NCATS):

Assay: qHTS profiling of the MIPE4 collection as inhibitors of Plasmodium falciparum (HB3) proliferation (AID 743347);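 note: plate controls were DMSO vehicle wells for no effect and artemisinin wells for full effect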
Details: P. falciparum HB3 in erythrocytes, SYBR Green DNA, 72 h; at 28.5 µM (top of the series) unless noted
Text: Plasmodium falciparum is a virulent malarial parasite that kills 1-2 million people worldwide each year. Transmitted by mosquitoes, the sporozoite form of the parasite enters the blood stream to infect hepatocytes, where they become merozoites that infect red blood cells (erythrocytes). Within erythrocytes, merozoites begin a […] cycle of growth and division, after which the parasite is released to infect new red blood cells. Gametocytes, which form within erythrocytes as well, circulate in the bloodstream and are ingested by the mosquito, thereby completing the life cycle. To profile malarial isolates for differential chemical responses and to identify inhibitors of malarial growth, an assay that measures P. falciparum growth and replication within erythrocytes was employed. This assay uses a DNA binding fluorescent dye (SYBR Green) to detect parasite DNA following cell lysis. Because mature erythrocytes lack DNA, only Plasmodium-derived DNA is detected.
The SYBR Green viability assay was adapted from a method described previously (Plouffe et al., 2008). For screening 3 ul culture medium was dispensed into 1536 well black clear bottom plates (Aurora Biotechnologies) using a Multidrop Combi (Thermo Fisher Scientific Inc.), 23 nL compounds in DMSO were added by a pin tool (Kalypsys), and 5 ul of erythrocytes infected with P. falciparum (0.3% parasitemia, 2.5% hematocrit final concentration) were added. The plates were incubated at 37 C in a humidified incubator in 5% CO2 for 72 h, and 2 ul lysis buffer (20 mM Tris HCl, 10 mM EDTA, 0.16% saponin, 1.6% triton X, 10X SYBR Green I supplied as 10,000X […] by Invitrogen) was added to each well. The plates were mixed for 25 sec with gentle shaking and incubated overnight at room temperature in the dark. The following morning, fluorescence intensity at 485(14) nm excitation and 535(25) nm emission wavelengths was measured on an EnVision (Perkin Elmer) plate reader. Plate reads were normalized relative to the control inhibitor (0.29 uM artemisinin) and vehicle (DMSO) wells present on each plate and then corrected by an algorithm using vehicle-only control plates at the beginning and end of the compound plate stack.

Point of comparison: `C=C(C)[C@@H]1CC[C@]2(C(=O)O)CC[C@]3(C)[C@H](CC[C@@H]4[C@@]5(C)CC[C@H](O)C(C)(C)[C@@H]5CC[C@]43C)[C@@H]12`, growth, % of control 208%. Against it:
- CCCCCCCCCCCCCCCC(=O)O[C@H]1[C@@H](O)[C@@H](O)[C@@H]([C@H](NC(=O)[C@@H]2C[C@@H](CCC)CN2C)[C@H](C)Cl)O[C@@H]1SC — lower, 81.5%
- CC1(C)CC(O)CC(C)(C)N1[O] — lower, 60.2%
- CC(=O)N(O)CCCP(=O)(O)O — lower, 13%
- CN1C(=O)C[C@H](C(=O)N[C@@H](Cc2cnc[nH]2)C(=O)N2CCC[C@@H]2C(N)=O)NC1=O — lower, 48.7%
- CCN1C[C@H](C)n2c(c(O)c3c(=O)n(Cc4ccc(F)c(Cl)c4)nc(C(=O)NC)c32)C1=O — lower, 48.6%
- C[N+](C)([O-])CCNc1ccc(NCC[N+](C)(C)[O-])c2c1C(=O)c1c(O)ccc(O)c1C2=O — lower, 60.6%
- C[C@@H](c1ncncc1F)[C@](O)(Cn1cncn1)c1ccc(F)cc1F — lower, 94.6%
- Cc1cn([C@@H]2C[C@@H](O)[C@H](CO)O2)c(=O)[nH]c1=O — lower, 59.6%
- Nc1nc(OCc2ccccc2)c2[nH]cnc2n1 — lower, 44%
- O=C(O)c1ccccc1C(=O)Nc1ccc(-c2ccccc2)cc1 — lower, 87.2%
- CC(=O)N[C@H]1[C@@H]([C@H](O)[C@H](O)CO)OC(C(=O)O)=C[C@@H]1N=C(N)N — lower, 100%
- NC(=O)c1ncn([C@@H]2O[C@H](CO)[C@@H](O)[C@@H]2O)n1 — lower, 53.5%
- COC(=O)C[C@](O)(CCCC(C)(C)O)C(=O)O[C@@H]1C(OC)=C[C@]23CCCN2CCc2cc4c(cc2[C@H]13)OCO4 — lower, 76.2%
- O=C(C[C@@H]1NCCC[C@@H]1O)Cn1cnc2ccccc2c1=O — lower, 5.66%
- Cc1ncc(C[n+]2csc(CCO)c2C)c(=O)[nH]1 — lower, 73.2%
- COc1cc([C@@H]2c3cc4c(cc3[C@H](O)[C@H]3COC(=O)[C@@H]23)OCO4)cc(OC)c1OC — lower, 44.9%
- O=C1CC[C@@]2(O)[C@H]3Cc4ccc(O)c5c4C2(CCN3CC2CC2)[C@H]1O5 — lower, 94.1%
- COc1cc(CNC(=O)CCCCC=CC(C)C)ccc1O — lower, 105%
- C[C@H](CCC(=O)O)[C@H]1CC[C@H]2[C@H]3[C@@H](CC[C@]12C)[C@@]1(C)CC[C@@H](O)C[C@H]1C[C@@H]3O — lower, 23.1%
- CC=C1C2C=C(C)CC1(N)c1ccc(=O)[nH]c1C2 (stereo not given) — lower, 103%
- c1coc(CNc2ncnc3nc[nH]c23)c1 — lower, 65.3%
- O=c1[nH]c(=O)n([C@H]2C[C@@H](O)[C@@H](CO)O2)cc1C=CBr — higher, 652%
- CN[C@H](CC(C)C)C(=O)N[C@H]1C(=O)N[C@@H](CC(N)=O)C(=O)N[C@@H]2C(=O)N[C@H]3C(=O)N[C@H](C(=O)N[C@H](C(=O)O)c4cc(O)cc(O)c4-c4cc3ccc4O)[C@H](O)c3ccc(c(Cl)c3)Oc3cc2cc(c3O[C@@H]2O[C@H](CO)[C@@H](O)[C@H](O)[C@@H]2O[C@H]2C[C@](C)(N)[C@H](O)[C@H](C)O2)Oc2ccc(cc2Cl)[C@H]1O — higher, 704%
- C[C@@H]1C(=O)O[C@H]2CC34[C@H]5C[C@@H](C(C)(C)C)C36[C@H](OC(=O)[C@@H]6O)O[C@@]4(C(=O)O5)[C@]21O (stereo not given in full) — lower, 102%
- CN1c2cc(O)c(N=NC(N)=O)cc2CC1S(=O)(=O)O (stereo not given) — lower, 54.6%
- O=C(O)C(=O)Nc1cccc(C2=NN=N[N]2)c1 — lower, 97.2%
- CC(C)OC(=O)[C@H](C)N[P@](=O)(OC[C@H]1O[C@@H](n2ccc(=O)[nH]c2=O)[C@](C)(F)[C@H]1O)Oc1ccccc1 — lower, 76.4%
- CC(=O)O[C@H]1C[C@@H]2CC[C@H]3[C@H]4C[C@H]([N+]5(C)CCCCC5)[C@@H](OC(C)=O)[C@@]4(C)CC[C@@H]3[C@@]2(C)C[C@H]1[N+]1(C)CCCCC1 — lower, 72.7%
- O=C1c2cccc(O)c2C(=O)c2c(O)cc(CO)cc21 — higher, 568%
- CCCNC(=O)Nc1ccc(Oc2ncnc3cc(OC)c(OC)cc23)cc1Cl — lower, 34.8%
- C=C1C[C@@]2(O)O[C@@]3(C[C@H]2C(C)C)[C@H](C)CC[C@H]13 — lower, 68.4%
- CC=CCC=CCCC(=O)[C@H]1O[C@@H]1C(N)=O — lower, 71.3%
- C[C@H](CCC(=O)O)[C@H]1CC[C@H]2[C@@H]3[C@H](O)C[C@@H]4C[C@H](O)CC[C@]4(C)[C@@H]3CC[C@]12C — lower, 81.3%
- CCOC1OC(=O)C[C@H]1NC(=O)[C@@H]1CCCN1C(=O)[C@@H](NC(=O)c1ccc(N)c(Cl)c1)C(C)(C)C (stereo not given in full) — higher, 216%
- CN1C2CCC1CC(OC(=O)C(CO)c1ccccc1)C2 (stereo not given) — lower, 108%
- CON=C(C(=O)N[C@@H]1C(=O)N2C(C(=O)O)=C(Cn3ccc(=N)n3CCO)CS[C@H]12)c1csc(N)n1 — lower, 99.1%
- CC(N[C@H]1CCCC[C@H]1NC(=O)c1ccc(Cl)cc1)c1cccc2ccccc12 (stereo not given in full) — lower, 39.9%

Point of comparison: `NC1=N[C@H]2[C@H](CS[C@H]2CCCCC(=O)O)N1`, growth, % of control 44.4% [at 9.64 µM]. Against it:
- CC[C@H](C=C[C@@H](C)[C@H]1CC[C@H]2[C@@H]3CC=C4C[C@@H](O)CC[C@]4(C)[C@@H]3CC[C@]12C)C(C)C — higher, 89% [at 9.64 µM]
